Hits are enriched below; roughly 6.3% of the tested compounds scored in any of these assays.
Abs 340nm – compound absorbs light at 340 nm. fold change at 10 µM. 65,000 tested, under 10 active. compound absorbance at 340 nm, fold over control. AID 708;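 active means at 10 µM dose, initial 340 nm absorbance at least 2 fold that of control wells; inactive means change under 2 fold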;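 further: initial absorbance extrapolated from kinetic A340 decline of NADH oxidation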
Spn DPM-DC inh – S. pneumoniae DPM-DC inhibition | purified DPM-DC, PK/LDH coupled NADH fluorescence | calls only at 10 µM | hit rate 0.49% among 65,000;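 active means the 320 compounds with the highest percent inhibition in the single-dose primary screen, excluding strongly autofluorescent ones, cut at about 32% in these data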;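 further: kinetic rate of NADH fluorescence loss reporting ADP formed by the decarboxylase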
Spn PMK inh – S. pneumoniae PMK inhibition. purified PMK, PK/LDH-coupled NADH absorbance 340 nm. inhibition, % at 10 µM. hit rate 0.49% among 65,000. AID 539;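 active means top-ranked compounds by inhibition in the single 10 µM screen, taking a fixed number of the strongest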;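 further: 0% = full reaction with DMSO carrier and 100% = background rate without enzyme reaction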
NADH enzymes – blocks coupling enzymes of NAD/NADH assays. coupled PK/LDH NADH assays, four targets. IC50, µM (titrated, usually from 10 µM), for inactives: at the top dose inhibition. hit rate 0.02% among 65,000. AID 774;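 active means single-dose screening hits from any of four coupled enzyme assays that gave an IC50 when retested across doses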;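 further: the DPM-DC format reads NADH fluorescence rather than 340 nm absorbance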
MK inhibit – S. pneumoniae mevalonate kinase inhibition; hit rate 0.48% among 65,000; inhibition, % at 10 µM; purified MK, PK/LDH-coupled NADH absorbance 340 nm;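 active means ranked among the strongest by inhibition in the single 10 µM screen, a fixed top-ranked set picked for dose follow-up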
Fluor 339 460 – intrinsic fluorescence of library compounds, ex339/em460 – biochemical, MLSMR library, data from DPM-DC assay, artefact control, profiling panel; compound autofluorescence, ex339/em460 nm, NADH buffer; active compounds read high; 1 = no-compound wells, NADH background; fluorescence fold increase at 10 µM; hit rate 5.5% among 65,000;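 active means at 10 µM, mean starting fluorescence two-fold or more over control wells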;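 further: signal is the first read of a kinetic run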
The depositor's hits bear a star; i = inactive; / = no result shown; + = active, no number; [ ] = remark or other dose.

SMILES | Abs 340nm | Spn DPM-DC inh | Spn PMK inh | NADH enzymes | MK inhibit | Fluor 339 460
CCOC(=O)c1cc2c(=O)n(C)c3ccccc3c2s1 | 1 | + | 14 | 21% | 6 | 2.8*
Cc1c(C#N)sc2nc(-c3ccccc3)nc(N3CCCC3)c12 | 1.1 | / | 0 | 2% | 3 | 2.5*
C=CCOC(=O)Nc1c(C(=O)OC)[nH]c2ccc(Cl)cc12 | 1.1 | i | 4 | 3% | 6 | 1.9
COCCCNC(=O)c1c(N)n(-c2cccc(S(N)(=O)=O)c2)c2nc3ccccc3nc12 | 1 | / | 6 | 3% | 10 | 3*
CCc1ccc2[nH]c(=O)c(CN(CCN3CCCC3)C(=O)NC3CCCCC3)cc2c1 | 0.98 | i | 16 | 6% | 0 | 1.6
Cc1ccc2cc3c(NC(=O)c4ccco4)nn(C)c3nc2c1 | 1.1 | + | 6 | 17% | 9 | 2.9*
Cc1ccc(S(=O)(=O)c2cc3c(=O)n4ccccc4nc3n(CC3CCCO3)c2=N)cc1C (stereo not given) | 1 | +[fluoresces] | 14 | 3% | 3 | 2.2*
CCOc1nc(C)ccc1-c1noc(-c2ccncc2)n1 | 1 | i | 0 | 3% | 8 | 1.1
CN(C(=O)C1CCOC1)c1nnc(-c2ccccn2)s1 (stereo not given) | 1.1 | i | 0 | 2% | 0 | 1.2
O=c1c2cc(N3CCOCC3)ccc2[nH]c(=S)n1CCN1CCCC1 | 1.1 | i | 5 | 7% | 4 | 2.6*
CCCCNC(=O)c1cc2c(=O)n3cccc(C)c3nc2n(Cc2ccncc2)c1=N | 1.1 | / | 8 | 6% | 4 | 3.7*
CCOc1ccccc1C(=O)N(C)Cc1cc2cc(OC)ccc2[nH]c1=O | 1.1 | i | 1 | 9% | 9 | 2.7*
CCCCCCC(=O)c1c(C)[nH]c(C(=O)OCC)c1C | 1 | i | 0 | 2% | 0 | 1
CCOc1ccc(C(C)=O)cc1Cn1nc(C(=O)O)c2ccccc2c1=O | 1 | i | 9 | 4% | 4 | 1.1
COc1ccc(-c2nc(NC(=O)C3CCN(c4nc5ccccc5o4)CC3)sc2C)cc1 | 0.89 | i | 13 | 8% | 10 | 1.1
Cc1cc(-c2ccco2)n2c(nc3ccccc32)c1C#N | 1.1 | i | 6 | 4% | 7 | 1.1
N#Cc1cc2c(=O)n3ccccc3nc2n(Cc2cccnc2)c1=N | 1.1 | i | 0 | 0% | 0 | 1.3
CCC(=O)Nc1cc(C)c(NC(=O)c2ccccc2OC)cn1 | 0.99 | i | 0 | 3% | 10 | 1
CCc1nc2oc3cc(OC)ccc3c(=O)c2c(=O)n1Cc1ccco1 | 1 | i | 9 | 8% | 9 | 1.1
COC(=O)c1nnn(CC(=O)Nc2cccc(Cl)c2C)c1C(=O)OC | 1 | i | 18 | 6% | 0 | 1.1
COc1cc(SC)ccc1C(=O)Nc1ccc2c(c1)OCCO2 | 1.1 | i | 5 | 3% | 5 | 1.1
CNC(=O)c1cc2c(=O)n3cccc(C)c3nc2n1C | 1.1 | / | 10 | 8% | 6 | 5*
CC(C)NC(=O)N(O)C1N(Cc2ccc3c(c2)OCO3)C(=S)SC1(C)C (stereo not given) | 1 | i | 14 | 7% | 7 | 1.1
COc1ccc(CN2C(=O)c3cccnc3C2Nc2cc(Cl)ccc2OC)cc1 (stereo not given) | 1 | i | 14 | 17% | 83* | 1
O=C(O)CNCC1COc2ccccc2O1 (stereo not given) | 1 | i | 14 | 5% | 2 | 1.1
SMILES | Abs 340nm | Spn DPM-DC inh | Spn PMK inh | NADH enzymes | MK inhibit | Fluor 339 460
CCOC(=O)N1CCC(NC(=O)c2cnn3c(C(F)(F)F)cc(-c4cccc(OC)c4)nc23)CC1 | 1.1 | / | 3 | 8% | 12 | 3.8*
Cc1oc(-c2cc(Cl)ccc2Cl)cc1-c1nn2c(C)nnc2s1 | 1 | i | 18 | 6% | 0 | 1.1
CCS(=O)(=O)N1CCN(C2CCC(C)CC2)CC1 (stereo not given) | 1 | i | 17 | 26% | 61* | 1.1
COC(=O)COc1cc(C)cc2oc(=O)c(CC(=O)OC)c(C)c12 | 1.1 | / | 1 | 6% | 11 | 2.1*
CCOc1ccc(N(Cc2cc3cc(OC)ccc3[nH]c2=O)S(C)(=O)=O)cc1 | 1 | i | 5 | 12% | 4 | 2.8*
CCOC(=O)C1=C(C)NC2=C(C(=O)C(C(=O)OCC)C(c3ccco3)C2)C1c1ccccn1 (stereo not given) | 1.1 | / | 8 | 7% | 6 | 3.6*
O=C(Cn1c(=O)n(CCCC(=O)NC2CCCC2)c(=O)c2ccccc21)NCCC1=CCCCC1 | 1.1 | i | 9 | 3% | 1 | 1.1
Cc1cc(NCCN2CCOCC2)n2nc(C)c(-c3ccc(Cl)cc3)c2n1 | 1.1 | i | 14 | 8% | 0 | 2.4*
CCCC(C(=O)NCC1CCCO1)N(Cc1ccco1)C(=O)CNS(=O)(=O)c1ccccc1 (stereo not given) | 0.99 | i | 17 | 9% | 0 | 0.9
CCCc1nc(N2CCCC2)c(C#N)c2c1CCCC2 | 1 | i | 0 | 7% | 20 | 2.1*
c1ccc(CSc2nnc3c(n2)OC(c2ccco2)Nc2ccccc2-3)cc1 (stereo not given) | 1.1 | i | 0 | 2% | 0 | 0.96
O=C(Nc1cccc(-c2cn3cccnc3n2)c1)c1ccc(Br)o1 | 1.1 | / | 13 | 8% | 2 | 5.2*
CCOc1ccc(-c2nc(C#N)c(N3CCN(CC)CC3)o2)cc1 | 1.1 | / | 8 | 5% | 1 | 2.4*
CC1CCCN(c2ncnc3c2cnn3-c2ccccc2)C1 (stereo not given) | 1 | i | 10 | 6% | 4 | 0.92
COc1cccc(-c2nnc3n2N=C(C(C)(C)C)CS3)c1 | 1 | i | 23 | 11% | 9 | 1.1
C=CCn1c(N)c(C(=O)OCCC)c2nc3ccccc3nc21 | 1.1 | / | 18 | 10% | 2 | 3.6*
CC(C)(C)NC(=O)COC(=O)c1snc(C(=O)NC2CCCCC2)c1N | 1 | / | 10 | 3% | 4 | 2.1*
Cc1c2c(n3c(nc4ccccc43)c1C#N)N(Cc1cccnc1)CC2 | 1.1 | / | 7 | 4% | 0 | 5*
COc1ccc(C(c2nnnn2Cc2ccc(F)cc2)N2CCN(c3ccccc3)CC2)cc1 (stereo not given) | 0.97 | i | 15 | 8% | 8 | 1.1
CCCCn1c(=NC(C)=O)c(C#N)cc2c(=O)n3cccc(C)c3nc21 | 1.1 | / | 8 | 8% | 8 | 3.9*
COCCCNC(=O)c1cc2c(=O)n3cccc(C)c3nc2n(C(C)C)c1=N | 1 | / | 18 | 13% | 8 | 5.1*
COc1ccc(-c2c(C)oc3cc(O)cc(O)c3c2=O)cc1OC | 1.1 | i | 0 | 3% | 7 | 1.1

High-throughput results as filed in PubChem.
